Data reported in the supplement of paper PMC11417369.
The full ranking holds about 25,000 sequences; the median of “ln(normalized median fluorescence intensity)” is about 6.7, and the highest 2% start at about 10. This excerpt belongs to a sample that is enriched for the highest values.

test system: PfHDP1 homeodomain (GST-tagged); experiment: gcPBM binding intensity (ln(normalized median fluorescence intensity)); higher = stronger DNA binding
Summary of the method: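 For binding intensity, the highest Masliner-normalised natural-log median intensity across replicate spots of either probe orientation was taken. Protein bound to the array was stained with Alexa488 anti-GST antibody and scanned at 488 nm. The protein, GST-tagged P. falciparum DNA-binding domains from E. coli at about 25 μg on average, had been applied for 1 h to an Agilent 4 × 180k array of primer-extended double-stranded 36-bp intergenic genomic probes and negative controls.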

| Sequence | gcPBM binding intensity (ln) |
| --- | --- |
| ATATTTCATTAATGAACACACAAAGAGGTATATAAA [CACACA_site1519] | 6.86 |
| GTACTTGTATTATGCACACATATAATTAAACATATA [CACACA_site3312] | 10.1 |
| TATAACAAGTTATAAAGTACAAATGTTGAATTTTAT [XGTACX_site4673] | 6.07 |
| GTACACTAATTATGTGCACACAAATTAAAGGTCTAC [CACACA_site146] | 11 |
| TATTTACATTTATGTGCACACATTCCATTTGAAAGT [CACACA_site1954] | 11 |
| TAATAATATATTTGTAGTACACAATTTTTTATAACT [XGTACX_site3951] | 6.34 |
| GTCAAATTTTTGTGCACACATATATAGTTATTATTA [CACACA_site2241] | 11.7 |
| TTATAATATATATACAGTACATATATAAAATAATAT [XGTACX_site5917] | 6.5 |
| GCGTGTGTACAATGAGTGCATATCTAAAGGGAAGAT | 9.43 |
| TTATGTTCATTATATGCACACATATATATAAATGTA [CACACA_site8947] | 9.74 |
| ATTAGTATATTTCTCTGTACTTACATTAAAATATAA [XGTACX_site2217] | 6.41 |
| ATATTTAAACGATGGTGTACATATATTACAAGTTGT [XGTACX_site1743] | 7.03 |
| AAACAAATGTATATGTGTACTTATTTTTTTGTATGT [XGTACX_site7134] | 6.17 |
| GTAAATATGTTTATTAGTACACATATGAAAATAAAT [XGTACX_site5820] | 6.42 |
| AAAAGAAGATAATACAGTACAGAATAATATAAAATA [XGTACX_site5962] | 6.51 |
| TATATATATATATATGTGCACATTTATTGCCTTTGC | 10.6 |
| TTCTGTATATAGTGTGCACACAATTAAAAAAAAAAA [CACACA_site8400] | 10.8 |
| ATACTAAATGAACACACACACATATAGATTTATAAC [CACACA_site6200] | 6.87 |
| ACCCAATTTTTTAGTACACACATATAAATATATAAA [CACACA_site4944] | 6.86 |
| AACTCATAGCGGTGTGCACACAAAAAATTAAAAAAA [CACACA_site3033] | 11 |
| ATATATATATATATATGTACATATTTTTAATTATAA [XGTACX_site7444] | 9.45 |
| ATATGTAAAATGAAGATACATACATACATACATACA [CACACA_negctrl_site715] | 7.53 |
| TGTAGACTACATAGTAGTACATAATATATACATATA [XGTACX_site367] | 6.21 |

| Sequence | gcPBM binding intensity (ln) |
| --- | --- |
| AAAATTTAATATAATGCACACATAAAAAAAAAAAAT [CACACA_site8425] | 10.4 |
| TTTTTTTTTTTTTTTGCACACATTTTAATTATTTTT [CACACA_site341] | 9.27 |
| TTTTTTTTTTTTTGCACACACATATATAAATATATA [CACACA_site3949] | 9.41 |
| GTTTATGTTAAACCATGTACTTAATATTTTATTCTT [XGTACX_site3761] | 6.29 |
| ATTAAGTACTAAAAAGTGCAGTTCGGTACTGTGCTT [GTGCAC_site9755] | 6.42 |
| ACATATTATTCAAGTGCACACTTTATATTTATGATT [CACACA_site3295] | 8.81 |
| TCCATATGCAAACTGGTGCACAAGTAGCTTTTATAT | 10.8 |
| TCCTTAAAATATGGTTGTACGTACATCCTAGGTGTT [XGTACX_site7068] | 6.52 |
| AAATAATATGTAATCAAATTCACCAAACGAAAAAAA [TGCATGCA_negctrl_site33] | 6.59 |
| TGTGCATAAATTTATGCACACATAAAAAAAAAAAAA [CACACA_site8954] | 11 |
| ATTATTACATATAATGCATGTGCATATATTTTTATA [TGCATGCA_site701] | 11 |
| TATATATTTATTAAATGTACATAACAAAAATGGTAT [XGTACX_site3577] | 7.05 |
| TATATAATCGAGTGCACACACAAAAAAAAAGTGAAC [CACACA_site1483] | 10.4 |
| TTATATTAATTTTGTTGTACTATTTGTGCATTAAAT [XGTACX_site4790] | 10.8 |
| AATTCTTTATTATATGCACACGTACATATAATATAT [CACACA_site8621] | 9.66 |
| TTTATGAAACAGTGCACACATAAAAATATATACATA [CACACA_site2992] | 10.1 |
| TTTATGACTTGAAAAAGTACACATATATTTATGCAA [XGTACX_site5451] | 6.31 |
| GGCTTTTTTTAATATGCACACATATATTTTATATAT [CACACA_site8647] | 10.2 |
| TAAGAATAATGACATAGTACAATTTAATAGATCTAA [XGTACX_site3670] | 6.01 |
| TATGTGCATATAAACTCACACATTGTATATTACATG [CACACA_site6106] | 10.9 |
| ATCATATTTTTATGTGTGCACTTTTTTTTTTTTTTT [GTGCAC_site9555] | 8.73 |
| TTAATTTATTTATGCACACATATATAATTACCCATA [CACACA_site682] | 10.7 |
| ATAAAATATATATGCACACACATATATATTTCATAC [CACACA_site3547] | 10.2 |

| Sequence | gcPBM binding intensity (ln) |
| --- | --- |
| TACACATAATATAATGCATGTGTGATGTATGTTTAA [TGCATGCA_site697] | 6.56 |
| TTAAAAAACCTTAGATGTACAGTTATATATAAAATA [XGTACX_site6688] | 6.37 |
| ATATATTTTTAATATGCACACAAGAATACATTCACA [CACACA_site914] | 9.51 |
| TGCTGTATATTTTTCTGTACACATTTATATATTCCA [XGTACX_site6244] | 6.65 |
| AATCATATTAGTATGGTGCAATATATATATAAATAT [GTGCAC_site9800] | 10.5 |
| TACACCCATAGACACACACACACGCATAAAAAAAAA [CACACA_site8428] | 6.85 |
| ATAAAAAAATAAAACACACACATATAGATTATAGAT [CACACA_site7343] | 7 |
| TGCAAAAAATTCCACACACACACACGCATATAAATA [CACACA_site6696] | 6.72 |
| ATATATATATATAGTGCACACTTAAGAATATAAAGA [CACACA_site4771] | 10.3 |
| GAATAAATTAAAAATGCACACTTTGATGGGTACATT [CACACA_site5220] | 8.68 |
| GTGCTAAAAGTATATGCACACACATATATATGCACA [CACACA_site8472] | 10.6 |
| ATATAGTTTCACATGTGTACATAAAAATACACTTGT [XGTACX_site3339] | 6.59 |
| ATATTATGTGATTGTGCACACTGGAGATTTTTTTTA [CACACA_site1453] | 11.2 |
| TTTTTTTAACGGTGTGCACACAATATACAGAAAAAA [CACACA_site1415] | 11.1 |
| AAAAAAAAAAGACATGCATACGCTAATTTTTAGTTG [TGCATGCA_site300] | 5.98 |
| AAATAAAAAGGGTGCACACAAAAATATATATATATA [CACACA_site1728] | 10.4 |
| TACATAAAATATATCACACATATAATATATATATAT [CACACA_site5834] | 8.54 |
| AAAAGGAGAAATATTGCACACGTGCAAAATGGTATG [CACACA_site4300] | 11 |
| TTTTTGATGAAATATTATTTTCCTGACTTGGATTAA [CACACA_negctrl_site148] | 6.27 |
| AAAAATAGTCTTCTTGCACTTTTTAATTTATTTTAA [CACACA_negctrl_site1322] | 6.76 |
| AACATTTTAAAACAGACACACACCAAAAAAAAAAAA [CACACA_site257] | 6.26 |
| ATATTATACGCATATGTGCGCATACATTTTTTTGCA [GTGCAC_site9540] | 7.53 |
| ATCATATTTATATTGGTGCATTATGCATGAAATTTA [GTGCAC_site9571] | 10.6 |

| Sequence | gcPBM binding intensity (ln) |
| --- | --- |
| GTCCTCATCCACTATGCACACAAAAAAGAAATACAC [CACACA_site9131] | 10.5 |
| TTATATTTTACAAATGCACACATAATTTTTTTTTTT [CACACA_site8890] | 9.76 |
| TTTATCTAAATATGTGTGCACTCGTTAATTTTTTTT | 10.8 |
| AATATAAGCAAATACACACACACATATAAATATGTA [CACACA_site7741] | 7.03 |
| ATAAAGATATGACACACACACATATTATAGATATAT [CACACA_site7434] | 6.69 |
| TTTGTTAATTATAAATGTACATATTATATATATATA [XGTACX_site8870] | 8.42 |
| AAAATAATCTTATGCACACCAAAAATTTATATAATC [CACACA_site1235] | 10.6 |
| AAAAATTAAATAAATTTACACACTAATAATTACATA [CACACA_site8260] | 6.3 |
| AATACAAACCAAAAAGTAAATACATCAACATGATCA [CACACA_negctrl_site140] | 6.26 |
| TATTTATTTAATTACACACGAACATATAACCATTTC [CACACA_site211] | 6.81 |
| TATATATATATATATGTGCACTGAAAGAATTATACA [GTGCAC_site9586] | 9.76 |
| AGACTATCATTTTTTTAACACACAAAAAAAATAAAA [CACACA_site9173] | 6.35 |
| TAAATTTTTAAATACACACATACACCCATACAGACA [CACACA_site548] | 7.18 |
| TAAATTGGTGCAAAGTGTACATATATATCTTTCCTA [XGTACX_site5458] | 10.4 |
| ATATATATATATATATGTACATATTTATATTGTAAA [XGTACX_site8878] | 9.35 |
| TTTCTTCTGCATTATGCACACTATAATTCGTTAAAA [CACACA_site5568] | 10.5 |
| AAAAAAAAAAAAAACACACACACACCCATAAATATA [CACACA_site151] | 6.87 |
| GTACTCTTCTCCAGACTGCACTATACGACTCGTACA [GTGCAC_site9770] | 7.35 |
| TATATATATATATATTGTACTTTATTTTATATATTC [XGTACX_site5697] | 9.11 |
| ATAACATTCTATGTTGCACACAAAGAGAAAAATTTA [CACACA_site9322] | 9.12 |
| ATATTTTTATGATGTATCCAAGAAATGGAACTATAT [CACACA_negctrl_site1268] | 6.23 |
